Laboratory results taken from the supplement of paper PMC11732987, “Enantioselective OTUD7B fragment discovery through chemoproteomics screening and high-throughput optimisation” (Communications Chemistry, 2025).

What was measured:
Assay in all cases: log2 ratio of Biotin-Ahx-Ub-VS probe labelling (fragment/DMSO); higher = less target engagement (more negative = stronger competition), active = hit call of the paper (q ≤ 0.05, log2 ratio ≤ -1)
Settings in all cases: compound concentration: 200 uM; treatment time: 3 h
USP34 = USP34 (UniProt Q70CQ2)
Outline: (§1)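 Labelling with Biotin-Ahx-Ub-VS (0.5 µM final, 1 h) followed a 3 h triplicate treatment of HEK293T lysate (495 µg per sample, Tris/CHAPS/IGEPAL buffer with protease inhibitors) with fragment at 200 µM or vehicle. Labelled DUBs were NeutrAvidin-enriched, digested with LysC and trypsin, and run by diaPASEF LC-MS/MS. The values, average log2 fragment/vehicle ratios by unpaired t-test, come from global-median-normalised Spectronaut label-free quantities. Proteins with ≥2 unique peptides were used.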

USP36 = target: T1, USP36 (UniProt Q9P275)
T1 sequence (whole entry): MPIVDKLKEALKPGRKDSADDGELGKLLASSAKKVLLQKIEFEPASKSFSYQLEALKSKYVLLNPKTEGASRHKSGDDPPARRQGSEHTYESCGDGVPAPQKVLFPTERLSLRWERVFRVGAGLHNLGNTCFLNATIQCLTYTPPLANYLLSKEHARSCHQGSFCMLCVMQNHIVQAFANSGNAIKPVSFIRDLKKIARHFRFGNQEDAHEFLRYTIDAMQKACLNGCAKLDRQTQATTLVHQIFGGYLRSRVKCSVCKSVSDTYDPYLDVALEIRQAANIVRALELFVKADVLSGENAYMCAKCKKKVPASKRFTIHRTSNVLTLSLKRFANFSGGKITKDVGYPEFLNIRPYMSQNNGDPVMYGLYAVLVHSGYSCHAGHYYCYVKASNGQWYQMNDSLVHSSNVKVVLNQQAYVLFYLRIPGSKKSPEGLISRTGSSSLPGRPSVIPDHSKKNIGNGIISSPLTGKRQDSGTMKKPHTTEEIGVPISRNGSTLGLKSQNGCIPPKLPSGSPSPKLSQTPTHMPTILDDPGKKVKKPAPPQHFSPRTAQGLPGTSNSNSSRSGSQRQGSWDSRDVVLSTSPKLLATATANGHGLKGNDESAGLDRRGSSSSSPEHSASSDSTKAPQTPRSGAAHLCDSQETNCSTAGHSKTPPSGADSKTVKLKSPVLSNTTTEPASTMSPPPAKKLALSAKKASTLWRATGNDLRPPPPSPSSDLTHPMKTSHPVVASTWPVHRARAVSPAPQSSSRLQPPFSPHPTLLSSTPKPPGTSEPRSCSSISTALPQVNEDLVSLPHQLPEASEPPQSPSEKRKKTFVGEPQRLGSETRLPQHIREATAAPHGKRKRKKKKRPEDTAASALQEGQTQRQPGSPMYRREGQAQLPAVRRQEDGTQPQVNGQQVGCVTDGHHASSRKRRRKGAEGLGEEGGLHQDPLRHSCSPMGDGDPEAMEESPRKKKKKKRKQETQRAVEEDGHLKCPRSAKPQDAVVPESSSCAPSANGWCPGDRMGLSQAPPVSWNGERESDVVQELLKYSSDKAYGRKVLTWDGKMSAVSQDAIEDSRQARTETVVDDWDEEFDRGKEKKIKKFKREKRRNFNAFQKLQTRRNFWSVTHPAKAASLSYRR
Outline: as §1

USP38 = target: T2, USP38 (UniProt Q8NB14)
T2 sequence (whole entry): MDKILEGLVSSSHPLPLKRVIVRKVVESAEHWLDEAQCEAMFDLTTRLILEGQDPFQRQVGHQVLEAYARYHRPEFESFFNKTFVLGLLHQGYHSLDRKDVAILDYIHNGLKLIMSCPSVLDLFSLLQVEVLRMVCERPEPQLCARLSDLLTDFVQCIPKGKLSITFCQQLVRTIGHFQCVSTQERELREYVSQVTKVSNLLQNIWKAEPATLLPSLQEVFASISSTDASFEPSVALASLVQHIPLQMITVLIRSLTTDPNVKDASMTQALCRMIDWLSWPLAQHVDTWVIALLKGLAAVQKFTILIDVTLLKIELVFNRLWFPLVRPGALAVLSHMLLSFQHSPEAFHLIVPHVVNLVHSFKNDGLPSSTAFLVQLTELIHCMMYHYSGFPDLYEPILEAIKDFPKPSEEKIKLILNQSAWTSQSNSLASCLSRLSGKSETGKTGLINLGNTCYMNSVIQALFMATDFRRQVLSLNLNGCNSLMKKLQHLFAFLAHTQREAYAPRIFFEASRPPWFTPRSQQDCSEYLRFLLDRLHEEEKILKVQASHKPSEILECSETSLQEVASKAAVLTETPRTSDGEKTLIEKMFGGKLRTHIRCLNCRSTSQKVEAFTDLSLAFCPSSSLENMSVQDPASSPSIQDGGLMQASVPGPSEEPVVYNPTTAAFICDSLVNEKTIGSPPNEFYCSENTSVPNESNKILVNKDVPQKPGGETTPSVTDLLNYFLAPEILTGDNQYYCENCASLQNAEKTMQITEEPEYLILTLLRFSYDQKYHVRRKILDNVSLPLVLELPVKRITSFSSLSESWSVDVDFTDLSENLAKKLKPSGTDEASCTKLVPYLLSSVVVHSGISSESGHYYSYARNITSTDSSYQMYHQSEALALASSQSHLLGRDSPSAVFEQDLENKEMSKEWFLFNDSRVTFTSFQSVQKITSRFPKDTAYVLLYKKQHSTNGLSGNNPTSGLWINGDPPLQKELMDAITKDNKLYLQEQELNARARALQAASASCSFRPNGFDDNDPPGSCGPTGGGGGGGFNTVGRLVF
Outline: as §1

USP39 = target: T3, USP39 (UniProt Q53GS9)
T3 sequence (whole entry): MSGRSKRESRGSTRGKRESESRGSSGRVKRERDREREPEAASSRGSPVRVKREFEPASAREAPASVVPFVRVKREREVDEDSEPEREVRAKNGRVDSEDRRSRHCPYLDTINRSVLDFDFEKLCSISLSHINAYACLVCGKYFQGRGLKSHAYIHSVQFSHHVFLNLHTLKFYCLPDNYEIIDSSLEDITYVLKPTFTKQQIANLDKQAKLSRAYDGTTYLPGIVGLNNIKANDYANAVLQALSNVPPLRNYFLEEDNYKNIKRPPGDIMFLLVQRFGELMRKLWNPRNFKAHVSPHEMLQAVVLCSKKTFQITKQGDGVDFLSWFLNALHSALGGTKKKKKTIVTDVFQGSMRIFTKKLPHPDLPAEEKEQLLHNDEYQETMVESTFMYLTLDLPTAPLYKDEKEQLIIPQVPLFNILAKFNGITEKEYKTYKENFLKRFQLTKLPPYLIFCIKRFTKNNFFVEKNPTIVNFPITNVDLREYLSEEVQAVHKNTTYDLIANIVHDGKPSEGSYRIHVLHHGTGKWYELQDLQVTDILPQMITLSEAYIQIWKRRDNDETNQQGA
Outline: as §1

USP4 = target: T4, USP4 (UniProt Q13107)
T4 sequence (whole entry): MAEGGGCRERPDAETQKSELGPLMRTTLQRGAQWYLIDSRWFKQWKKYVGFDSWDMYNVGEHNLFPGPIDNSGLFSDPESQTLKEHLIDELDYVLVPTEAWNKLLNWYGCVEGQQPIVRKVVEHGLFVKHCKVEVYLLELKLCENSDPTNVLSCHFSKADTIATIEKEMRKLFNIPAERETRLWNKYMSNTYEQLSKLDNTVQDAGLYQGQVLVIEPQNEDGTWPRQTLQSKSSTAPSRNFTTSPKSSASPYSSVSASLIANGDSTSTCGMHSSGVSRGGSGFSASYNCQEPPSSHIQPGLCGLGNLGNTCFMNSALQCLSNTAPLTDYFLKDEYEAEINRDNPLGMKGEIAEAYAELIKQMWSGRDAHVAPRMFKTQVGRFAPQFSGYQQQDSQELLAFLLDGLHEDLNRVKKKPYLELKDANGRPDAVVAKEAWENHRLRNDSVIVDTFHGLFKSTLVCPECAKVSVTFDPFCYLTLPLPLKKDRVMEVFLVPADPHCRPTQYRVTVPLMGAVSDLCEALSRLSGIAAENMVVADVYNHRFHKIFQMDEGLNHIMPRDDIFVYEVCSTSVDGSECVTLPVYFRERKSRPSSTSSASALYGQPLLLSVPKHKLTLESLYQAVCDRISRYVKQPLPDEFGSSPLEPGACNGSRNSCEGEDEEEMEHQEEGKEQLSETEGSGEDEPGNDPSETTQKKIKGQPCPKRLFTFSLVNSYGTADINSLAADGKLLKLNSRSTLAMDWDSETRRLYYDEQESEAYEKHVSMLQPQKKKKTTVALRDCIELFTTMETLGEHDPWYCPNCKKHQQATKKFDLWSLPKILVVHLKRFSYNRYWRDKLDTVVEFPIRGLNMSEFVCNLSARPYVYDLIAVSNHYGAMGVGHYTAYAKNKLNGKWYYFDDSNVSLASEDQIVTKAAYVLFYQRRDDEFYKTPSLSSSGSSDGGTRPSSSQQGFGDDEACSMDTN
Outline: as §1

Measured: log2 ratio of Biotin-Ahx-Ub-VS probe labelling

USP34, sequence (Q70CQ2 whole entry, the tested form may be a part): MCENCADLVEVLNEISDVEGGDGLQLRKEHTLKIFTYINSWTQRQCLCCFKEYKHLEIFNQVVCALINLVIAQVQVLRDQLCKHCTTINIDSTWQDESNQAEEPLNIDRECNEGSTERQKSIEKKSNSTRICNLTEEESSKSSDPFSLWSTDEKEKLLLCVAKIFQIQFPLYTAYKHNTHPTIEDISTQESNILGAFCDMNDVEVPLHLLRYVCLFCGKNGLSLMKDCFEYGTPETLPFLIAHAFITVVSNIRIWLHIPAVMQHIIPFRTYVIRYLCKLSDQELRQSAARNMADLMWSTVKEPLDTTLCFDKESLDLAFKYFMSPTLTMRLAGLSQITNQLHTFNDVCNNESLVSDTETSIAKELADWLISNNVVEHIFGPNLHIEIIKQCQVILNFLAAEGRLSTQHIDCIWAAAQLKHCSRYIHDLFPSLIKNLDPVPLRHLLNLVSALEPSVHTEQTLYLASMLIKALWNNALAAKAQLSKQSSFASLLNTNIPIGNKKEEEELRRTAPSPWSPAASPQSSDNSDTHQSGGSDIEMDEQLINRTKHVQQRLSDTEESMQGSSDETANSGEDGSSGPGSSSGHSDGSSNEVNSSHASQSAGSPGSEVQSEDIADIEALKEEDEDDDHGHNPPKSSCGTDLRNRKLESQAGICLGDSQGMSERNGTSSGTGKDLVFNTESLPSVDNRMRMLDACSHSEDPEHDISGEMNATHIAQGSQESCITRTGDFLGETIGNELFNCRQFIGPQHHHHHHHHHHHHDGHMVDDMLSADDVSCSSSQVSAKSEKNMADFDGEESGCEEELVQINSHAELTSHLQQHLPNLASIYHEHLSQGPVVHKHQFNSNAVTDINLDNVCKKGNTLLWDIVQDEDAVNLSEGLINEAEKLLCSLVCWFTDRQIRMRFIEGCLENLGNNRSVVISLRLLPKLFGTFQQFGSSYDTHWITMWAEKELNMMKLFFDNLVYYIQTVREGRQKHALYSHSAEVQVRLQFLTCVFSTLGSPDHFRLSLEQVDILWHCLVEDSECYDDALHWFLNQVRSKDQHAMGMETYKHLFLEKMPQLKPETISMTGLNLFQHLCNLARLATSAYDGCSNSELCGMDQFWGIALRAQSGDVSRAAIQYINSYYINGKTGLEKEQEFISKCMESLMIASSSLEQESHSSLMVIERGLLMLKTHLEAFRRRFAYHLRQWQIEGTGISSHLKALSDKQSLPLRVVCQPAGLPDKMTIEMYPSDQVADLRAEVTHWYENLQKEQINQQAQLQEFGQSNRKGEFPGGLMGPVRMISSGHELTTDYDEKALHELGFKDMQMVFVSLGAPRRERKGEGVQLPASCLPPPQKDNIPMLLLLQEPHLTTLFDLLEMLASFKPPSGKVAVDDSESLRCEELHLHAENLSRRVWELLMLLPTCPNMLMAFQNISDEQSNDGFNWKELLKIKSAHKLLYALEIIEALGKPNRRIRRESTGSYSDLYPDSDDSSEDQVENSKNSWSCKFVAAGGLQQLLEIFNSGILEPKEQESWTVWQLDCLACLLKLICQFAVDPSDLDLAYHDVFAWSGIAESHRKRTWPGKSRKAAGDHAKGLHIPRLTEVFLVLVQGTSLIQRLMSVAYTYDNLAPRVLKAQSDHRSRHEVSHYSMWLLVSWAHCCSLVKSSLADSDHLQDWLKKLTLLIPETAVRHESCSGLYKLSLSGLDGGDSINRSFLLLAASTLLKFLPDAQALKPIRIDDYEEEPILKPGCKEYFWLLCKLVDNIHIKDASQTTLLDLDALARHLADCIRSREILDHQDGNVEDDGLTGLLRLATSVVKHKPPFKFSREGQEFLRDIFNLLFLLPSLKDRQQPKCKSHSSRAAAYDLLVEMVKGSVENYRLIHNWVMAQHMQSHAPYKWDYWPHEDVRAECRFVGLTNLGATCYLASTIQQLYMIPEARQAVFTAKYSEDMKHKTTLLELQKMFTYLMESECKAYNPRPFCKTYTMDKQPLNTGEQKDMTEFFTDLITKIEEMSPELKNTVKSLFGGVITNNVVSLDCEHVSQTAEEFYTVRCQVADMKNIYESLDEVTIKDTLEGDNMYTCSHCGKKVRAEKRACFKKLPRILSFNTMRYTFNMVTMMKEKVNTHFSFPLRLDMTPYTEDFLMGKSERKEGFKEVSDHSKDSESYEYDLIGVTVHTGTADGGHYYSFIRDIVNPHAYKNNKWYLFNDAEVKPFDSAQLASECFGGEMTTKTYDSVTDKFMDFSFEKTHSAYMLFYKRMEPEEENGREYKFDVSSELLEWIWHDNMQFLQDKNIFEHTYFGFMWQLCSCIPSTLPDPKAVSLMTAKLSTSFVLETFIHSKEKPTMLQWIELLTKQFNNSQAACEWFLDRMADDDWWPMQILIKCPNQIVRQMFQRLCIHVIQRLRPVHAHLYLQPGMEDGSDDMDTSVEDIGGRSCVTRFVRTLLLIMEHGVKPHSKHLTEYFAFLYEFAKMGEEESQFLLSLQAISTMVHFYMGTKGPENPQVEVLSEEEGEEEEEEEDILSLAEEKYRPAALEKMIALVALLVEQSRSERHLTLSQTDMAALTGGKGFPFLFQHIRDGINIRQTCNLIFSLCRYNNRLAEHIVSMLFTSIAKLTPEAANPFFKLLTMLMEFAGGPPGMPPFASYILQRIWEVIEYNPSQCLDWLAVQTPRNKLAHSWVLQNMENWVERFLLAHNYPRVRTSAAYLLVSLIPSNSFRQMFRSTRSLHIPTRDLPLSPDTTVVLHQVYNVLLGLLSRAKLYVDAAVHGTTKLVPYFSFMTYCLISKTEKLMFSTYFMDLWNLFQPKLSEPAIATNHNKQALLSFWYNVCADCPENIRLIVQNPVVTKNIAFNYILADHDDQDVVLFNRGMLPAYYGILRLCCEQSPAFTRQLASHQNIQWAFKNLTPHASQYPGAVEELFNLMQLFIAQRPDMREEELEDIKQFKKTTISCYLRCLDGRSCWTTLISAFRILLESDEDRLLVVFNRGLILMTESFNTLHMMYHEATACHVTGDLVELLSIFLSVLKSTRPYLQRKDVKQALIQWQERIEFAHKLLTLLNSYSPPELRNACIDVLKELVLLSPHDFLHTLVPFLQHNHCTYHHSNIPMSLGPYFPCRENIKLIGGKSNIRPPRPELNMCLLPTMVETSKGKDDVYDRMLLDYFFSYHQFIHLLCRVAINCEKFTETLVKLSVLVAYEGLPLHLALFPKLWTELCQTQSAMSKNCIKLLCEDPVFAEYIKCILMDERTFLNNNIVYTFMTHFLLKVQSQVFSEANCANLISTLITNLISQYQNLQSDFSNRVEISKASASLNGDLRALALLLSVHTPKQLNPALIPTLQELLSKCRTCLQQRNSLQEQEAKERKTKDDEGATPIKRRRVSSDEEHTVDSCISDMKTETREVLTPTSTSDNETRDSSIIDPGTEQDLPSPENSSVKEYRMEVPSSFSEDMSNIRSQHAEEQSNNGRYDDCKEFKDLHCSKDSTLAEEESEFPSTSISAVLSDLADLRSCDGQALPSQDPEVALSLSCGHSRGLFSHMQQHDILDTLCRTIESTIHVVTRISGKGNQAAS

Cc1cccc(NC(=O)CCl)c1C
inactive: USP34 -0.304 | USP36 -0.363 | USP38 -0.389 | USP39 -0.513 | USP4 -0.269
